From PubChem BioAssay
Sampled rows, rich in hits. Any-hit rate of the full collection: about 2.3%.
PP5 primary = blocks human protein phosphatase 5 activity | 320,000 compounds, 0.18% hits | purified PP5c, OMFP substrate fluorescence | inhibition, % at 6.7 µM | AID 1987 | P53041;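 active = inhibition above the campaign's mean inhibition across all tested compounds plus 3 SD, cut at about 9.5% in these data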;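 also: 0% = DMSO only and 100% = 100 µM cantharidin control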
Target sequence (P53041 whole entry, looked up): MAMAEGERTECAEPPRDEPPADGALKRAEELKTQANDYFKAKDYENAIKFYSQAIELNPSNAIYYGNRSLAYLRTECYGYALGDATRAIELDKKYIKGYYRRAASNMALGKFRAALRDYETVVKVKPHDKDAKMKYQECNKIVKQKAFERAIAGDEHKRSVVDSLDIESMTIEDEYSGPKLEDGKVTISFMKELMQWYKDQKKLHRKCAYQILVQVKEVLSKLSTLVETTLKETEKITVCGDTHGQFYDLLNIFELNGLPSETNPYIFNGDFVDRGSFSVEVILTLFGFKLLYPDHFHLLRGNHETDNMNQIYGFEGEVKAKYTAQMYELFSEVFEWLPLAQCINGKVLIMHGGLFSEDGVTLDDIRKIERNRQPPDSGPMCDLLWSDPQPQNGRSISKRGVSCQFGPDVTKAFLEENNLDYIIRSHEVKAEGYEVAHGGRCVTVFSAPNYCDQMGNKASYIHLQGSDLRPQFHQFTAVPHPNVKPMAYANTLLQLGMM
ZTA counter = counter-screen for EBNA-1 inhibitors: inhibitors of Epstein-Barr virus ZTA | P03206 | ZTA-DNA binding, fluorescence polarization | inhibition, % at 11 µM | 320,000 compounds, 0.15% hits | AID 2234; in the data active = inhibition above about 33%
EBNA-1 inhibitor = blocks EBNA-1 binding to DNA; EBNA-1 DNA binding, fluorescence polarization; inhibition, % at 14.8 µM; 300,000 compounds, 0.34% hits; AID 1950; in the data active = inhibition above about 28%
PP1 counter = blocks human PP1-alpha phosphatase, a PP5 counter-screen; purified PP1alpha, OMFP fluorescence; inhibition, % at 6.7 µM; 320,000 compounds, 0.9% hits; AID 2235;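 active = inhibition above the mean inhibition of all tested compounds plus 3 SD, computed separately for each screening campaign, cut at about 15% in these data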
MsrA act = bovine methionine sulfoxide reductase A activation. purified bovine MsrA, absorbance read-out. AID 602163. activation, % at 10.6 µM. 360,000 compounds, 0.3% hits; in the data active = activation above about 7.5%;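 also: 0% = vehicle and 100% = reference activator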
MsrA inhibitor = inhibits bovine methionine sulfoxide reductase A; AID 651718; 360,000 compounds, 0.75% hits; inhibition, % at 15.5 µM; purified bovine MsrA, absorbance read-out;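 also: 0% = vehicle wells with enzyme and 100% = reference inhibitor wells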
MsrA conf = confirmation of bovine MsrA inhibitors. AID 651822. shares compounds with MsrA inhibitor. inhibition, % at 15.5 µM. 2,300 compounds, 41% hits. purified bovine MsrA, absorbance read-out;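 also: coupled to thioredoxin reductase with NADPH and selenocystamine and DMSO as substrate; 0% = vehicle only and 100% = full effect of reference inhibitor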
* = called active by the depositor; x = no result shown. Rule as the data show it, unless noted: active = inhibition above about 4.5%; inactive = the rest.

SMILES | PP5 primary | ZTA counter | EBNA-1 inhibitor | PP1 counter | MsrA act | MsrA inhibitor | MsrA conf
O=C1CN(Cc2ccccc2)C(=NCc2ccco2)S1 | 2 | 4 | 3 | 5 | -2 | -1 | x
Cc1cccc(N=Nc2cn[nH]c2-c2ccco2)c1 | 3 | -1 | -7 | 0 | -8 | 1 | x
COc1cccc(/C=N/NC(=O)c2cc3c(OC)cccc3[nH]2)c1OC | 0 | -1 | 4 | -3 | -4 | 5.3* | 3
CC(Sc1ncc(C(F)(F)F)cc1Cl)C(=O)NC(N)=O (configuration not stated) | 0 | -8 | -8 | -1 | -4 | 19* | 15*
CCOC(=O)c1sc(NC(=O)C2=COCCO2)c(C#N)c1C | 3 | -3 | -2 | -2 | -3 | 5.8* | 2
Cc1ccc(NC(=O)C2CCCN(C(=O)c3ccc(Cl)cc3)C2)cc1C (configuration not stated) | 2 | 10 | -4 | -4 | -9 | 0 | x
Cc1ccc(-n2c(C)cc(/C=C3\SC(=O)NC3=O)c2C)cc1 | 1 | 7 | 10 | 2 | -1 | 1 | x
COCCNC(=S)N(CCO)Cc1cc2cc3c(cc2[nH]c1=O)OCO3 | 1 | -9 | -3 | -2 | -7 | 5.1* | 5.1*
Cc1cc(/C=N/n2cnnc2)c(C)n1-c1ccc(Cl)cc1 | 3 | 6 | 11 | -4 | -6 | 2 | x
COC(=O)C1=C(C)N(Cc2ccc(C(F)(F)F)cc2)C(=NCc2ccc(C(F)(F)F)cc2)NC1c1ccccc1C(F)(F)F (configuration not stated) | x | x | x | x | x | -1 | x
C=CCNc1nc(N)c(C(=O)Nc2cc(C)on2)s1 | 0 | -1 | -9 | -3 | -6 | 6.2* | 3
CN(C)CC1CCCCC1OC(=O)c1ccc(S(=O)(=O)N(C)c2ccccc2)cc1 (configuration not stated) | 1 | -4 | 5 | 2 | 0 | 1 | x
CC(=O)Nc1cccc(C(=O)N/N=C/c2c[nH]c3ccccc23)c1 | 1 | -14 | 1 | -3 | -4 | 5.8* | 2
COc1cccc(C2=CC(c3cccs3)n3nnnc3N2)c1 (configuration not stated) | 1 | 2 | 11 | 0 | -2 | 14* | -1
BrC(/C=N/Nc1nc(N2CCOCC2)nc(N2CCOCC2)n1)=C/c1ccccc1 | 3 | -8 | -5 | 2 | -2 | 5.5* | 4
NC1=NC(=O)/C(=C\c2ccsc2)S1 | 0 | -2 | -5 | -7 | -6 | 4 | x
Nc1ccc(C(=O)N/N=C\C=C\c2cccc([N+](=O)[O-])c2)cc1 | 5 | -35 | -10 | 1 | -10 | 9.9* | 6.8*
COc1cccc(CNC(=O)[C@H]2CCCN2C(=O)[C@H]2CCCN2C(=O)c2cccc(OC)c2)c1 | x | x | x | x | x | 0 | x
COc1cccc(NC(=O)Nc2nnc(-c3ccccc3SCc3ccccc3)s2)c1 | -1 | 20 | 12 | 6 | -4 | 1 | x
COc1ccc(C(=O)c2c3ccc(C(F)(F)F)cc3[n+]([O-])n2CCCN)cc1 | 1 | -2 | -10 | -3 | -12 | 1 | x
O=C(NC1CCCCC1)c1cc2c(cc1Cl)N1CCCCCC1=NS2(=O)=O | x | x | x | x | -3 | -1 | x
O=C(Nc1nc2ccccc2s1)c1ccc(N2CCCCC2)c([N+](=O)[O-])c1 | 2 | 12 | 6 | 4 | -1 | 4.7* | 2
COc1ccccc1NC(=O)Nc1ccc2c(c1)OCCO2 | 1 | 4 | -5 | 2 | -5 | 1 | x
Cc1ccc(C)c(NC(=O)CN(C)C(=O)C2=NNC(=O)CC2)c1 | x | x | x | x | -3 | -1 | x
CCCCOc1ccc(/C(O)=C2/C(=O)C(=O)N(CCN(C)C)C2c2ccc(O)c(OC)c2)cc1 (configuration not stated) | 1 | -8 | -4 | 0 | -2 | 8.1* | 0
SMILES | PP5 primary | ZTA counter | EBNA-1 inhibitor | PP1 counter | MsrA act | MsrA inhibitor | MsrA conf
CCC(C)(C)NC(=O)CN(CC1CCCO1)C(=O)CNS(=O)(=O)c1ccccc1 (configuration not stated) | 3 | -10 | 4 | -2 | -3 | -1 | x
CC(C)CCN1CCN(Cc2nc(-c3ccc(F)cc3)cs2)CC1CCO (configuration not stated) | -1 | 7 | 13 | -2 | -5 | 2 | x
Cc1ccc(/C=C(\C#N)C(=O)Nc2c(C)cccc2C)s1 | 0 | 5 | 0 | -1 | -4 | 7.1* | 6.1*
O=C1C(N2CCOCC2)=C(n2nnc3ccccc32)C(=O)c2ccccc21 | 6 | -19 | -4 | 0 | -6 | 71* | 69*
CCN(CC)CCOC(=O)c1ccc(NC(=O)/C=C/c2cccs2)cc1 | 0 | 0 | 2 | 0 | -2 | 5.5* | 3
O=C(Nc1cccc(C(=O)O)c1)/C(=C\c1ccc2c(c1)OCO2)NC(=O)c1ccc(Br)cc1 | -1 | 9 | -4 | -4 | -19 | 6.1* | 2
O=C1NC(=S)N/C1=C\c1ccccc1OCc1ccc(C(=O)O)cc1 | -1 | 8 | -5 | -6 | -2 | 6.4* | 3
O=C(O)c1ccc(CN2C(=O)c3cccc4c([N+](=O)[O-])ccc(c34)C2=O)cc1 | x | x | x | x | -1 | x | x
Cc1ccc(C(=O)OCC(=O)N(Cc2ccccc2)C(C)C)cc1C | x | x | x | x | -11 | 1 | x
Cc1nn(CCC(=O)O)c2nc(-c3cccnc3)cc(C(F)(F)F)c12 | 1 | 1 | -9 | 0 | -1 | 1 | x
O=C(COC(=O)CCC(=O)c1ccc(F)cc1)Nc1nnc(-c2ccccc2)o1 | -2 | 10 | 2 | 2 | -3 | 0 | x
Cc1cc(/C=C2/NC(=O)N(Cc3ccccc3F)C2=O)c(C)n1C | 0 | -7 | 2 | 5 | -4 | 1 | x
COc1ccc(NC(=O)c2cccn(CC=C(C)C)c2=O)cc1 | 3 | 9 | 4 | -2 | -5 | 4.7* | 2
Cc1cc2nc(-c3ccncc3)cc(C(F)(F)F)n2n1 | 0 | 11 | 3 | -5 | -4 | 1 | x
Cc1ccc(S(=O)(=O)N2CCC(=O)N(C(COCc3ccccc3)Cc3ccccc3)CC2)cc1 (configuration not stated) | 5 | -8 | -3 | 2 | -3 | -1 | x
COc1cc(/C=N/NC(=O)C(N)=O)cc(OC)c1O | 1 | 13 | 6 | -1 | -9 | 4.8* | 4
O=C(O)CC1S/C(=N\N=C2CCCCCC2)N(c2ccccc2)C1=O (configuration not stated) | -1 | 3 | 4 | 1 | -13 | 0 | x
Cc1c(O)ccc(C(=O)CN2C(=O)c3ccccc3C2=O)c1O | 2 | 11 | -5 | 3 | -4 | 5.7* | 4
CCN(Cc1ccccc1)c1ccc(/C=N/NS(=O)(=O)c2ccc(C)c([N+](=O)[O-])c2)cc1 | 3 | 18 | -10 | -3 | -13 | 4.8* | 2
